Usually AC50 stands for the concentration giving half of the maximal activity seen.

Activity calls are given as the source filed them. The calls were made as follows: active = hit-call score of the fitted dose curve at least 0.9, where 1 is the maximum; inactive = score below 0.9.

Details in all cases: mRNA level, 48 h; actives raise or lower the signal
Read-out in assay [1]: Peroxisomal acyl-coenzyme A oxidase 1 (ACOX1) gene, ACOX1 (gene 51)
Nature of the assay: LTEA_HepaRG_ACOX1: Life Technologies and Expression Analysis (LTEA) Assay for Peroxisomal acyl-coenzyme A oxidase 1 (ACOX1) gene using HepaRG (AID 2283467). An outline of the steps:
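Measured by qRT-PCR against three housekeeping genes: ACOX1 transcript change in human HepaRG cells after 48 h dosing. Concentrations ran up to 100 uM in half-log steps. Curves were fitted bidirectionally relative to 0.5% DMSO.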

Read-out in assay [2]: Alkaline Phosphatase, Placental (ALPP) gene, ALPP (gene 250)
Nature of the assay: LTEA_HepaRG_ALPP: Life Technologies and Expression Analysis (LTEA) Assay for Alkaline Phosphatase, Placental (ALPP) gene using HepaRG (AID 2283468). In short, it runs like this:
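qRT-PCR readout of ALPP mRNA (Fluidigm TaqMan), normalized to ACTB/GAPDH/POLR2A, after 48 h chemical exposure of HepaRG cells; 8-point half-log series, top 100 uM, 0.5% DMSO vehicle. Bidirectional curve fit versus DMSO baseline.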

Read-out in assay [3]: Bcl-2 (BAD) gene, BAD (gene 572)
Nature of the assay: LTEA_HepaRG_BAD: Life Technologies and Expression Analysis (LTEA) Assay for Bcl-2 (BAD) gene using HepaRG (AID 2283469). In short, it runs like this:
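BAD transcript change, measured by qRT-PCR against three housekeeping genes and fitted in both directions relative to 0.5% DMSO, after 48 h chemical treatment of human HepaRG liver cells at concentrations up to 100 uM.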

Read-out in assay [4]: Bcl-2 (BAX) gene, BAX (gene 581)
Nature of the assay: LTEA_HepaRG_BAX: Life Technologies and Expression Analysis (LTEA) Assay for Bcl-2 (BAX) gene using HepaRG (AID 2283470). An outline of the steps: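 HepaRG (human liver), 48 h exposure, duplicate wells. 8-pt curve, half-log from 100 uM, 0.5% DMSO. BAX transcript by TaqMan qRT-PCR; ACTB/GAPDH/POLR2A normalization; gain or loss vs DMSO baseline.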

Read-out in assay [5]: adenosine kinase (ADK) gene, ADK (gene 132)
Nature of the assay: LTEA_HepaRG_ADK: Life Technologies and Expression Analysis (LTEA) Assay for adenosine kinase (ADK) gene using HepaRG (AID 2283471). An outline of the steps:
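Read-out is ADK transcript level measured by qRT-PCR and normalised to three housekeeping genes. Cells are human HepaRG, dosed for 48 h at up to 100 uM in 0.5% DMSO. Gain or loss of signal is fitted against DMSO controls.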

Read-out in assay [6]: Alpha-fetoprotein (AFP) gene, AFP (gene 174)
The assay can be described thus: LTEA_HepaRG_AFP: Life Technologies and Expression Analysis (LTEA) Assay for Alpha-fetoprotein (AFP) gene using HepaRG (AID 2283472). In short, it runs like this:
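HepaRG, single lot; 48 h post-plating -> serum-free induction medium; cpd 8-pt, 100 uM top, half-log, 0.5% DMSO, duplicate, 48 h. RNA -> qRT-PCR AFP, norm ACTB/GAPDH/POLR2A. Bidirectional fit vs DMSO.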

Read-out in another assay: BCL2L11 (gene 10018)
Nature of the assay: LTEA_HepaRG_BCL2L11: Life Technologies and Expression Analysis (LTEA) Assay for Bcl-2 (BCL2L11) gene using HepaRG (AID 2283473). An outline of the steps:
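HepaRG, 48 h exposure, 8-pt half-log series from 100 uM in 0.5% DMSO, duplicates; qRT-PCR (Fluidigm TaqMan) for BCL2L11, housekeeping-normalized; bidirectional curve fit relative to DMSO baseline.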

Read-out in assay [7]: Apolipoprotein A-V (APOA5) gene, APOA5 (gene 116519)
Nature of the assay: LTEA_HepaRG_APOA5: Life Technologies and Expression Analysis (LTEA) Assay for Apolipoprotein A-V (APOA5) gene using HepaRG (AID 2283474). An outline of the steps:
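HepaRG, 48 h chemical exposure in serum-free induction medium, 8-pt half-log series (top 100 uM), 0.5% DMSO vehicle, duplicates. Readout: APOA5 mRNA by qRT-PCR, housekeeping-normalized; bidirectional fit vs DMSO baseline.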

Read-out in assay [8]: Apoptosis regulator Bcl-2 (Homo sapiens) (UniProt P10415)
The assay can be described thus: LTEA_HepaRG_BCL2: Life Technologies and Expression Analysis (LTEA) Assay for Bcl-2 gene using HepaRG (AID 2283475). In short, it runs like this: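 HepaRG, plated 48 h then switched to serum-free induction medium; dosed 48 h, 8 conc. (max 100 uM, half-log steps), duplicate, 0.5% DMSO. Lysis in RLT, RNA isolated, TaqMan qRT-PCR for BCL2; ACTB/GAPDH/POLR2A normalisation; bidirectional fit vs DMSO.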

Read-out in assay [9]: Bcl-2 (BID) gene, BID (gene 637)
Nature of the assay: LTEA_HepaRG_BID: Life Technologies and Expression Analysis (LTEA) Assay for Bcl-2 (BID) gene using HepaRG (AID 2283476). In short, it runs like this:
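Transcript levels of BID, measured by qRT-PCR and normalized to three housekeeping genes, were fitted bidirectionally against DMSO controls. Cells were HepaRG, dosed 48 h at up to 100 uM.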

Read-out in another assay: Caspase-3 (Homo sapiens) (UniProt P42574)
The assay can be described thus: LTEA_HepaRG_CASP3: Life Technologies and Expression Analysis (LTEA) Assay for cysteine-aspartic acid protease (CASP3) using HepaRG (AID 2283477). In short, it runs like this:
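HepaRG, 48 h exposure, 8 conc. (top 100 uM, half-log steps, duplicate), 0.5% DMSO vehicle; qRT-PCR of CASP3 transcript, housekeeping-normalised (ACTB/GAPDH/POLR2A); bidirectional curve fit vs DMSO baseline.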

Read-out in assay [10]: Cytochrome P450 (CYP24A1), CYP24A1 (gene 1591)
The assay can be described thus: LTEA_HepaRG_CYP24A1: Life Technologies and Expression Analysis (LTEA) Assay for Cytochrome P450 (CYP24A1) using HepaRG (AID 2283478). In short, it runs like this: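 qRT-PCR read-out: CYP24A1 transcript levels normalized to three housekeeping genes, bidirectional curve fits against 0.5% DMSO baseline. Human HepaRG cells treated 48 h with chemicals at eight concentrations from 100 uM in half-log steps.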

Read-out in assay [11]: cysteine-aspartic acid protease (CASP8), CASP8 (gene 841)
The assay can be described thus: LTEA_HepaRG_CASP8: Life Technologies and Expression Analysis (LTEA) Assay for cysteine-aspartic acid protease (CASP8) using HepaRG (AID 2283480). In short, it runs like this:
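HepaRG, 48 h exposure, duplicate wells; 8 conc, half-log from 100 uM, 0.5% DMSO. Serum-free induction medium. CASP8 mRNA by TaqMan qRT-PCR, norm. ACTB/GAPDH/POLR2A; gain/loss fitted vs DMSO.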

Read-out in assay [12]: Cytochrome P450 (CYP2B6), CYP2B6 (gene 1555)
The assay can be described thus: LTEA_HepaRG_CYP2B6: Life Technologies and Expression Analysis (LTEA) Assay for Cytochrome P450 (CYP2B6) using HepaRG (AID 2283481). In short, it runs like this:
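Read-out is CYP2B6 mRNA by TaqMan qRT-PCR, normalized to three housekeeping genes and fitted bidirectionally against 0.5% DMSO baseline. Human HepaRG cells received test chemicals for 48 h, top concentration 100 uM, half-log dilutions.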

Read-out in assay [13]: Cytochrome P450 2C19 (Homo sapiens) (UniProt P33261)
The assay can be described thus: LTEA_HepaRG_CYP2C19: Life Technologies and Expression Analysis (LTEA) Assay for CYP2C19 using HepaRG (AID 2283482). In short, it runs like this:
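HepaRG, 48 h chemical exposure, 8-pt half-log series from 100 uM in 0.5% DMSO, duplicates. Readout: CYP2C19 mRNA by TaqMan qRT-PCR, housekeeping-normalized. Bidirectional fit vs DMSO baseline; phenobarbital 1mM as induction control.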

Read-out in a further assay: CYP2C8 (gene 1558)
The assay can be described thus: LTEA_HepaRG_CYP2C8: Life Technologies and Expression Analysis (LTEA) Assay for CYP2C8 using HepaRG (AID 2283483). In short, it runs like this:
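CYP2C8 mRNA induction or loss, by qRT-PCR normalized to ACTB/GAPDH/POLR2A, is read in HepaRG cells after 48 h treatment. Concentrations run from 100 uM down in half-log dilutions, with 0.5% DMSO as vehicle and baseline.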

Read-out in the next assay: CYP2C9 (gene 1559)
Nature of the assay: LTEA_HepaRG_CYP2C9: Life Technologies and Expression Analysis (LTEA) Assay for CYP2C9 using HepaRG (AID 2283484). In short, it runs like this: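 Cells plated 48 h, switched to serum-free induction medium, then treated in duplicate for 48 h at eight concentrations (max 100 uM, 0.5% DMSO). RNA then analysed by qRT-PCR for CYP2C9; curves fitted in both directions relative to DMSO.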

Read-out in another assay: CYP2E1 (gene 1571)
Nature of the assay: LTEA_HepaRG_CYP2E1: Life Technologies and Expression Analysis (LTEA) Assay for CYP2E1 using HepaRG (AID 2283485). An outline of the steps: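 Human liver line HepaRG, plated 48 h, then serum-free induction medium + chemical x 48 h; 8-pt CRC from 100 uM, half-log, 0.5% DMSO, n=2. Readout: CYP2E1 mRNA qRT-PCR vs ACTB/GAPDH/POLR2A; bidirectional fit vs DMSO.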

Read-out in another assay: CYP4A11 (gene 1579)
Nature of the assay: LTEA_HepaRG_CYP4A11: Life Technologies and Expression Analysis (LTEA) Assay for CYP4A11 using HepaRG (AID 2283486). In short, it runs like this:
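CYP4A11 transcript levels were quantified by TaqMan qRT-PCR after HepaRG human liver cells were treated for 48 hours with test chemicals (top 100 uM, half-log dilutions, 0.5% DMSO). Gain or loss of signal was fitted relative to DMSO.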

Read-out in assay [14]: Cytochrome P450 (CYP1A2), CYP1A2 (gene 1544)
The assay can be described thus: LTEA_HepaRG_CYP1A2: Life Technologies and Expression Analysis (LTEA) Assay for Cytochrome P450 (CYP1A2) using HepaRG (AID 2283479). In short, it runs like this:
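HepaRG, 48 h exposure, top 100 uM, half-log 8-pt, 0.5% DMSO vehicle, duplicates. Readout: TaqMan qRT-PCR of CYP1A2 mRNA, housekeeping-normalized (ACTB/GAPDH/POLR2A). Gain/loss fit relative to DMSO baseline.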

Apoptosis regulator Bcl-2 (Homo sapiens), sequence (P10415 whole entry, looked up): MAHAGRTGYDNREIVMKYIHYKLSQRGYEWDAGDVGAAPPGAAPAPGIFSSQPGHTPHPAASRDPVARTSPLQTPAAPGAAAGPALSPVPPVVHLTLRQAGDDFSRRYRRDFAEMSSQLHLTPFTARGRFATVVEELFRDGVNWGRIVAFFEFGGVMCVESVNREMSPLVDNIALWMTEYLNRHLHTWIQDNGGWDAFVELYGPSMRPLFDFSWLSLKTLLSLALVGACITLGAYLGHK
Cytochrome P450 2C19 (Homo sapiens), sequence (P33261 whole entry, looked up): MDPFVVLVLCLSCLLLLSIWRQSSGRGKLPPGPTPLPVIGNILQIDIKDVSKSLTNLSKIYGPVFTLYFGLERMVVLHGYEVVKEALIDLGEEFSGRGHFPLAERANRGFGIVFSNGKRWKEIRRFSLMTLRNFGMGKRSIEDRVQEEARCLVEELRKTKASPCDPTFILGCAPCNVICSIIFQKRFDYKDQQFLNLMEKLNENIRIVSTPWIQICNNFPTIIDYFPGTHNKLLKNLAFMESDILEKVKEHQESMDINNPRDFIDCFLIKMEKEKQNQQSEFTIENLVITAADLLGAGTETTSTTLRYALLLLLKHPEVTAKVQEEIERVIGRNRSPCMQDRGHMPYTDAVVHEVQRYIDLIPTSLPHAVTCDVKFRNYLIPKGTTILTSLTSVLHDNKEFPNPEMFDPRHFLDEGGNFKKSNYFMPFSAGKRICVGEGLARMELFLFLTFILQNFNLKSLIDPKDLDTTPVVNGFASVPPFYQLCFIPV
Caspase-3 (Homo sapiens), sequence (P42574 whole entry, looked up): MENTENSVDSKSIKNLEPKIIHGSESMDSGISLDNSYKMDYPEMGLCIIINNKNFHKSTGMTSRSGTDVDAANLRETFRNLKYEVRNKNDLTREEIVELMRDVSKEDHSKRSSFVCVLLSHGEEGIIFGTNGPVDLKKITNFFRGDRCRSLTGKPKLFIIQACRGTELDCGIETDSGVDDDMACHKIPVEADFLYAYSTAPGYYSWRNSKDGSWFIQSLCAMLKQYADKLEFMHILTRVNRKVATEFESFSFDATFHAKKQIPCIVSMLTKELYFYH

For the molecule `CCCCC(CC)COP(=O)(OCC(CC)CCCC)OCC(CC)CCCC` (stereo unspecified), the call in assay [1], in assay [2], in assay [3], in assay [4], in [5] and in assay [6] was inactive. The call (with BCL2L11 (gene 10018); in [7]; in [8]; in assay [9]; with Caspase-3 (Homo sapiens); in [10]) was inactive. The result (in assay [11]; in the assay with CYP2C8 (gene 1558); with CYP2C9 (gene 1559); in the assay with CYP4A11 (gene 1579)) was inactive. The AC50 in [12] was 8.38 µM (active); in assay [13] it was 7.79 µM (active); with CYP2E1 (gene 1571), 19.3 µM (active).
`O=C1O[C@H]([C@H](O)CO)C(O)=C1O`: the result (in assay [1]; in assay [2]; in assay [3]; in [5]; in assay [6]; with BCL2L11 (gene 10018)) was inactive. Besides, the call (in assay [7]; in assay [8]; in assay [9]; with Caspase-3 (Homo sapiens); in [10]; in assay [14]) was inactive. Moreover, the molecule was classed as inactive (in assay [11]; in assay [12]; in assay [13]; with CYP2C8 (gene 1558); with CYP2C9 (gene 1559); in the assay with CYP2E1 (gene 1571)). Besides, the molecule was called inactive with CYP4A11 (gene 1579).
`COc1ccc(OC(F)(F)F)cc1CN[C@H]1CCCN[C@H]1c1ccccc1`: the AC50 was 64.3 µM (active) in assay [1]; 79.3 µM (active) in [5]; 9.61 µM (active) in assay [6]; 84.5 µM (active) with BCL2L11 (gene 10018); 81.8 µM (active) with Caspase-3 (Homo sapiens); 2.8 µM (active) in [13]. The concentration at half-maximal activity (AC50) was 83.7 µM (active) with CYP2C9 (gene 1559), 16.8 µM (active) with CYP2E1 (gene 1571) and 9.12 µM (active) in the assay with CYP4A11 (gene 1579). Besides, the call in assay [2], in assay [3], in [4], in assay [7], in assay [8] and in assay [9] was inactive. Also, the result (in [10]; in assay [11]; with CYP2C8 (gene 1558)) was inactive.

The record behind these values is PubChem BioAssay (EPA / NIEHS).
